Measured values: PubChem BioAssay (NCI)
The panel holds about 79,000 compounds, 15% with a hit somewhere; the sample as a whole holds those more often. Activity calls are given as the source filed them. Cut-off read from the data, not from the text of the source: active = growth inhibition above about 70%; inactive = the rest.

Legend:
[1] = NCI Yeast Anticancer Drug Screen. Data for the rad52 strain (AID 147);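 note: 0% = growth of vehicle-treated control cultures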; settings: S. cerevisiae rad52 mutant growth inhibition, active compounds read high
In short: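 Here a repair-compromised yeast strain receives each compound; its growth is then quantified and normalised to vehicle-only controls.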

[2] = NCI Yeast Anticancer Drug Screen. Data for the rad50EPP+ strain (AID 151);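 note: 0% = growth of vehicle-treated control cultures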; settings: S. cerevisiae rad50 mutant strain, active compounds read high
In short: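 Read-out is yeast growth inhibition relative to vehicle; cells used were the rad50EPP+ strain.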

[3] = NCI Yeast Anticancer Drug Screen. Data for the rad50 strain (AID 155);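 note: 0% = growth of vehicle-only cultures of the same strain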; settings: S. cerevisiae rad50 strain growth inhibition, active compounds read high
In short: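 Readout: growth inhibition relative to vehicle-treated cultures. Compound exposure was carried out in a genetically defined yeast strain deficient in DNA damage repair.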

[4] = NCI Yeast Anticancer Drug Screen. Data for the mec2-1 strain (AID 157); settings: S. cerevisiae mec2-1 strain, active compounds read high
In short: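 Using mec2-1 yeast: add compound, measure growth, express inhibition versus vehicle-treated cultures.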

[5] = NCI Yeast Anticancer Drug Screen. Data for the rad14 strain (AID 159);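 note: 0% = growth of vehicle-treated control cultures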; settings: S. cerevisiae rad14 strain growth inhibition, active compounds read high
In short: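 Growth inhibition vs vehicle controls; genetically altered yeast strain (DNA damage repair defect) treated with test compounds.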

[6] = NCI Yeast Anticancer Drug Screen. Data for the sgs1 mgt1 strain (AID 161);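 note: 0% = growth of cultures given vehicle only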; settings: S. cerevisiae sgs1 mgt1 strain, active compounds read high
In short: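 This yeast growth screen uses a strain with defined DNA-repair lesions; compound-treated growth is compared with vehicle-treated growth.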

[7] = NCI Yeast Anticancer Drug Screen. Data for the CLN2oe strain (AID 163);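 note: 0% = growth of vehicle-only control cultures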; settings: S. cerevisiae CLN2oe strain, active compounds read high
In short: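 Whole-cell yeast growth assay. A strain engineered for altered cell-cycle control received compound, and inhibition relative to vehicle-treated cultures was recorded.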

[8] = NCI Yeast Anticancer Drug Screen. Data for the cln2 rad14 strain (AID 165);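 note: 0% = growth equal to vehicle treated cultures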; settings: S. cerevisiae cln2 rad14 strain, active compounds read high
In short: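 Yeast strain cln2 rad14, bearing defects in cell cycle control and DNA repair, serves as the test system; values reflect growth inhibition compared with vehicle.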

[9] = NCI Yeast Anticancer Drug Screen. Data for the bub3 strain (AID 167); settings: S. cerevisiae bub3 mutant strain, active compounds read high
In short: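 Readout: yeast growth inhibition, expressed relative to vehicle-only wells. The test organism is a mutant strain from a panel with lesions in DNA repair or checkpoint genes.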

[10] = NCI Yeast Anticancer Drug Screen. Data for the wt2 strain (AID 169);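 note: 0% = growth of vehicle-treated yeast cultures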; settings: S. cerevisiae wt2 strain growth inhibition, active compounds read high
In short: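 Treated yeast vs. vehicle-treated yeast: growth inhibition determined.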

[11] = NCI Yeast Anticancer Drug Screen. Data for the mlh1 strain (AID 171);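 note: 0% = growth of vehicle-treated control cultures of the same strain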; settings: S. cerevisiae mlh1 strain growth inhibition, active compounds read high
In short: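 A yeast strain with a defined genetic lesion serves as the test organism. Cultures receive compound or vehicle, and growth is measured.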

[12] = NCI Yeast Anticancer Drug Screen. Data for the sgs1 strain (AID 173);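 note: 0% = growth of vehicle-only control cultures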; settings: S. cerevisiae sgs1 mutant, active compounds read high
In short: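 A genetically defined yeast mutant is incubated with the test compound, and its growth is compared to that of the same strain given vehicle.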

[13] = NCI Yeast Anticancer Drug Screen. Data for the mlh1 rad18 strain (AID 175); settings: S. cerevisiae mlh1 rad18 strain growth inhibition, active compounds read high
In short: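 Steps: expose repair-defective yeast to compound; measure growth; express inhibition against vehicle-treated controls.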

[14] = NCI Yeast Anticancer Drug Screen. Data for the rad18 strain (AID 177); settings: S. cerevisiae rad18 mutant growth inhibition, active compounds read high
In short: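 Measured value is growth inhibition of a yeast strain bearing a DNA repair alteration, referenced to vehicle-treated cells.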

[15] = NCI Yeast Anticancer Drug Screen. Data for the wt1 strain (AID 149);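 note: 0% = growth of vehicle-treated wt1 cultures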; settings: S. cerevisiae wt1 strain (SPY 50644) growth inhibition, active compounds read high
In short: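 Growth inhibition read against vehicle controls after compound exposure of the wt1 yeast strain.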

[16] = NCI Yeast Anticancer Drug Screen. Data for the mgt1 strain (AID 153); settings: S. cerevisiae mgt1 mutant growth inhibition, active compounds read high
In short: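 Measured: inhibition of mgt1 yeast growth by compound, normalized to vehicle-treated cultures.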

[17] = at 5.0 µM (retest, dose inferred, filed as 0.5)
[18] = at 50.0 µM (retest, dose inferred, filed as 5.0)

Measured: growth inhibition

CCN(CC)CCN1C(=O)c2cccc3cc(OC)cc(c23)C1=O
inactive: [1]; at 1.2 µM 8% | [1]; at 3.7 µM 48% | [2]; at 1.2 µM 9% | [2]; at 3.7 µM 37% | [2]; at 11.0 µM 60% | [3]; at 1.2 µM 4% | [3]; at 3.7 µM 43% | [3]; [17] 31% | [4]; at 1.2 µM -10% | [4]; at 3.7 µM -3% | [4]; [17] 5% | [4]; at 11.0 µM -12% | [4]; at 33.0 µM -14% | [4]; [18] 19% | [4]; at 50.0 µM 1.45% | [4]; at 100.0 µM 16% | [5]; at 1.2 µM -10% | [5]; at 3.7 µM 1% | [5]; at 11.0 µM -9% | [5]; at 33.0 µM -6% | [5]; at 100.0 µM 3% | [6]; [17] 13% | [6]; [18] 27% | [6]; at 50.0 µM -4.05% | [7]; at 1.2 µM 2% | [7]; at 3.7 µM -4% | [7]; at 11.0 µM 5% | [7]; at 33.0 µM 7% | [7]; at 100.0 µM 24% | [8]; [17] 27% | [8]; [18] 18% | [8]; at 50.0 µM -3.8% | [9]; at 1.2 µM -9% | [9]; at 3.7 µM -3% | [9]; [17] 11% | [9]; at 11.0 µM -7% | [9]; at 33.0 µM 1% | [9]; [18] 15% | [9]; at 50.0 µM -22.1% | [9]; at 100.0 µM 11% | [10]; at 1.2 µM -23% | [10]; at 3.7 µM -3% | [10]; at 11.0 µM -38% | [10]; at 33.0 µM -35% | [10]; at 100.0 µM 13% | [11]; at 1.2 µM -24% | [11]; at 3.7 µM -5% | [11]; at 11.0 µM -7% | [11]; at 33.0 µM -15% | [11]; at 100.0 µM 9% | [12]; at 1.2 µM -4% | [12]; at 3.7 µM 40% | [12]; at 11.0 µM 42% | [12]; at 33.0 µM 36% | [12]; at 100.0 µM 42% | [13]; [17] 12% | [13]; [18] 36% | [13]; at 50.0 µM -14.2% | [14]; at 1.2 µM 7% | [14]; at 3.7 µM -2% | [14]; at 11.0 µM -13% | [14]; at 33.0 µM -12% | [14]; at 100.0 µM 12%
active: [1]; at 11.0 µM 72% | [1]; at 33.0 µM 91% | [1]; at 100.0 µM 93% | [2]; at 33.0 µM 86% | [2]; at 100.0 µM 93% | [3]; at 11.0 µM 74% | [3]; at 33.0 µM 90% | [3]; [18] 94% | [3]; at 50.0 µM 79.6% | [3]; at 100.0 µM 93%

O=C(O)CNc1ccc(Cl)c(Cl)c1
active: [15]; at 100.0 µM 98% | [16]; at 100.0 µM 99% | [3]; at 33.0 µM 75% | [3]; at 50.0 µM 78.2% | [3]; at 100.0 µM 98% | [4]; at 100.0 µM 99% | [5]; at 100.0 µM 98% | [7]; at 100.0 µM 98% | [8]; at 50.0 µM 84.2% | [9]; at 50.0 µM 87.3% | [9]; at 100.0 µM 98% | [10]; at 33.0 µM 78% | [10]; at 100.0 µM 99% | [11]; at 33.0 µM 71% | [11]; at 100.0 µM 99% | [12]; at 33.0 µM 74% | [12]; at 100.0 µM 98% | [13]; [18] 76% | [13]; at 50.0 µM 89.2% | [14]; at 33.0 µM 76% | [14]; at 100.0 µM 98%
inactive: [15]; at 1.2 µM -3% | [15]; at 3.7 µM -6% | [15]; at 11.0 µM -6% | [15]; at 33.0 µM 25% | [2]; at 1.2 µM -2% | [2]; at 3.7 µM 1% | [2]; at 11.0 µM 6% | [2]; at 33.0 µM 22% | [2]; at 100.0 µM 43% | [16]; at 1.2 µM -2% | [16]; at 3.7 µM -4% | [16]; at 11.0 µM -6% | [16]; at 33.0 µM 32% | [3]; at 1.2 µM -2% | [3]; at 3.7 µM 6% | [3]; [17] -7% | [3]; at 11.0 µM 13% | [3]; [18] 18% | [4]; at 1.2 µM -10% | [4]; at 3.7 µM -1% | [4]; [17] -7% | [4]; at 11.0 µM -8% | [4]; at 33.0 µM 38% | [4]; [18] 30% | [4]; at 50.0 µM 57.2% | [5]; at 1.2 µM -6% | [5]; at 3.7 µM -7% | [5]; at 11.0 µM -7% | [5]; at 33.0 µM 48% | [6]; [17] -6% | [6]; [18] 22% | [6]; at 50.0 µM 38.4% | [7]; at 1.2 µM -4% | [7]; at 3.7 µM -1% | [7]; at 11.0 µM 0% | [7]; at 33.0 µM 58% | [8]; [17] 10% | [8]; [18] 1% | [9]; at 1.2 µM -9% | [9]; at 3.7 µM -12% | [9]; [17] -8% | [9]; at 11.0 µM 5% | [9]; at 33.0 µM 67% | [9]; [18] 17% | [10]; at 1.2 µM -5% | [10]; at 3.7 µM -5% | [10]; at 11.0 µM -6% | [11]; at 1.2 µM -2% | [11]; at 3.7 µM 1% | [11]; at 11.0 µM 2% | [12]; at 1.2 µM -3% | [12]; at 3.7 µM -5% | [12]; at 11.0 µM 4% | [13]; [17] -16% | [14]; at 1.2 µM -2% | [14]; at 3.7 µM -4% | [14]; at 11.0 µM 2%

CCCCCCCC1(N=[N+]=[N-])C(=O)c2ccccc2N(C)C1=O (stereo unspecified)
active: [15]; at 100.0 µM 73% | [3]; at 50.0 µM 79.3% | [3]; at 100.0 µM 74% | [4]; at 33.0 µM 72% | [4]; [18] 80% | [4]; at 50.0 µM 81.2% | [4]; at 100.0 µM 80% | [7]; at 100.0 µM 79% | [8]; [18] 75% | [9]; [18] 83% | [11]; at 100.0 µM 78% | [12]; at 33.0 µM 71% | [12]; at 100.0 µM 85% | [13]; [18] 87% | [13]; at 50.0 µM 76.3% | [14]; at 100.0 µM 83%
inactive: [15]; at 1.2 µM 7% | [15]; at 3.7 µM 7% | [15]; at 11.0 µM 7% | [15]; at 33.0 µM 59% | [2]; at 1.2 µM 5% | [2]; at 3.7 µM 15% | [2]; at 11.0 µM 24% | [2]; at 33.0 µM 54% | [2]; at 100.0 µM 65% | [16]; at 1.2 µM -11% | [16]; at 3.7 µM -18% | [16]; at 11.0 µM -2% | [16]; at 33.0 µM 51% | [16]; at 100.0 µM 69% | [3]; at 1.2 µM -1% | [3]; at 3.7 µM 1% | [3]; [17] -4% | [3]; at 11.0 µM 13% | [3]; at 33.0 µM 67% | [3]; [18] 60% | [4]; at 1.2 µM -3% | [4]; at 3.7 µM -27% | [4]; [17] -1% | [4]; at 11.0 µM -2% | [5]; at 1.2 µM -23% | [5]; at 3.7 µM -20% | [5]; at 11.0 µM -20% | [5]; at 33.0 µM 39% | [5]; at 100.0 µM 63% | [7]; at 1.2 µM 21% | [7]; at 3.7 µM 8% | [7]; at 11.0 µM 23% | [7]; at 33.0 µM 61% | [8]; [17] 30% | [8]; at 50.0 µM 68.7% | [9]; at 1.2 µM -9% | [9]; at 3.7 µM -17% | [9]; [17] 3% | [9]; at 11.0 µM -15% | [9]; at 33.0 µM 52% | [9]; at 50.0 µM 64.5% | [9]; at 100.0 µM 69% | [10]; at 1.2 µM 13% | [10]; at 3.7 µM 16% | [10]; at 11.0 µM 20% | [10]; at 33.0 µM 57% | [10]; at 100.0 µM 67% | [11]; at 1.2 µM 20% | [11]; at 3.7 µM 10% | [11]; at 11.0 µM 18% | [11]; at 33.0 µM 61% | [12]; at 1.2 µM 9% | [12]; at 3.7 µM 14% | [12]; at 11.0 µM 20% | [13]; [17] 0% | [14]; at 1.2 µM 18% | [14]; at 3.7 µM 12% | [14]; at 11.0 µM 20% | [14]; at 33.0 µM 67%
